Results reported in PubChem BioAssay (NCATS).
Records with an inconclusive call do not appear. A call without a number means that no potency is given here. The source made the active and inactive calls. Calls follow the shape of the dose curve; as a rule, active = well fitted inhibition curve with a large enough effect; inconclusive = small, poorly fitted or top-dose-only effect, or effect the other way; inactive = flat fitted curve, though single readings scatter.
Potency is read from the fitted curve at half-maximal effect.

Experiment: qHTS for Inhibitors of Plasmodium falciparum (CP250) proliferation (AID 504320)
Conditions: P. falciparum CP250 in erythrocytes, SYBR Green DNA, 72 h; series mostly up to 6.7 µM
Description: Plasmodium falciparum is a virulent malarial parasite that kills 1-2 million people worldwide each year. Malaria not only inflicts tremendous suffering and morbidity on the human population, but has dramatically influenced the course of civilization with profound sociological and economic implications (Shah, S. 2010). Transmitted by mosquitoes, the sporozoite form of the parasite enters the blood stream to infect hepatocytes, where they become merozoites that infect red blood cells (erythrocytes). Within erythrocytes, merozoites begin a […] cycle of growth and division, after which the parasite is released to infect new red blood cells. Gametocytes, which form within erythrocytes as well, circulate in the bloodstream and are ingested by the mosquito, thereby completing the life cycle (see CDC website). To profile malarial lines for differential chemical responses and to identify inhibitors of malarial growth, an assay that measures P. falciparum growth and replication within erythrocytes was employed. This assay uses a DNA binding fluorescent dye (SYBR Green) to detect parasite DNA following cell lysis. Because mature erythrocytes lack DNA, only Plasmodium-derived DNA is detected. The P. falciparum line cp250, derived from a malarial isolate from Cambodia, (Mu, J., et al. 2010) was added to the panel of lines, Dd2, HB3, 7G8 and GB4 in this study. Laboratory of Assay Development and Screening Technology [ADST] and NIH Chemical Genomics Center [NCGC] Boston University, Chemistry Department, Center for Chemical Methodology and Library Development [CMLD-BU] NIH National Institute of Allergy and Infectious Diseases [NIAID]
ADST Assay Protocol Summary: The 1536-well SYBR Green viability assay was based on the method of Bennett et al (2004) and described previously in 1536-well format (Yuan J., et al. 2009). For screening 3 ul culture medium was dispensed into 1536 well black clear bottom plates (Aurora Biotechnologies) using a Multidrop Combi (Thermo Fisher Scientific Inc.), 23 nL compounds in DMSO were added by a pin transfer (Cleveland, P.H. and Koutz, P.J, 2005) using a pin tool-based delivery system (Kalypsys), and 5 ul of erythrocytes infected with P. falciparum one of five lines (cp250, Dd2, HB3, 7G8 or GB4, 0.3% parasitemia, 2.5% hematocrit final concentration) were added. The plates were incubated at 37C in a humidified incubator in 5% CO2 for 72 h, and 2 ul lysis buffer (20 mM Tris HCl, 10 mM EDTA, 0.16% saponin, 1.6% triton X, 10X SYBR Green I (supplied as 10,000X final concentration by Invitrogen) was added to each well. The plates were mixed for 25 sec with gentle shaking and incubated overnight at room temperature in the dark. The following morning, fluorescence intensity at 485(14) nm excitation and 535(25) nm emission wavelengths was measured on an EnVision (Perkin Elmer) plate reader. Plate reads were normalized relative to the control inhibitor (0.29 uM artemisinin) and vehicle (DMSO) wells present on each plate and then corrected by an algorithm using vehicle-only control plates at the beginning and end of the compound plate stack. References Shah, S. (2010). The Fever: how malaria has ruled humankind for 500,000 years. New York, Sarah Crichton Books. CDC web site, http://www.cdc.gov/malaria/about/biology/index.html Mu, J., Myers, R.A., Jiang, H., Liu, S., Ricklefs, S., Waisberg, M., Chotivanich, K., Wilairatana, P., Krudsood, S., White, N.J., et Plasmodium falciparum genome-wide scans for positive selection, recombination hot spots and resistance to antimalarial drugs Nature Genetics 2010, 42, pp 268-271 Bennett TN, Paguio, M., Gligorijevic, B., Seudieu, C., Kosar, A. D., Davidson, E., and Roepe, P. D. Novel, rapid, and inexpensive cell-based quantification of antimalarial drug efficacy Antimicrobial Agents Chemother. 2004, 48(5): pp 1807-10 Yuan J, Johnson RL, Huang RL, Wichterman J, Jiang HY, Hayton K, Fidock DA, Wellems TE, Inglese J, Austin CP, Su XZ. […]
For `O=P1(O)Oc2c(c(-c3ccccc3)cc3ccc4ccccc4c23)-c2c(-c3ccccc3)cc3ccc4ccccc4c3c2O1`, the Potency was “inactive”.
For `CC1=C[C@@H](COCc2ccccc2)O[C@@]2(C1)C(=O)N(Cc1ccc(Br)cc1)c1ccccc12`, the Potency was “inactive”.
With `C=CCOC(=O)N[C@@H](Cc1ccccc1)C(C(=O)OC)=C(C)NCc1ccccc1` the Potency was “inactive”.
With `CCCCc1cc2c(cn1)=C(OC(=O)C1CCCC1)C(C)(OC(=O)CC)C(=O)C=2` (stereo not given) the Potency was “inactive”.
In the case of `CCC(C)CN1C(=O)NC(c2ccccc2)C(C(=O)OC)=C1C` (stereo not given), the Potency is reported as “inactive”.
For `CCN1C(=NCCOC)N[C@@H](c2ccccc2)[C@H](C(=O)OC)[C@H]1C`, the Potency was “inactive”.
With `COCCN1C(=O)N[C@@H](CCc2ccccc2)[C@@H](C(=O)OC)[C@H]1C` the Potency was “inactive”.
For `C=CC1=C2C=C(C3CC3)N(c3ccc(OC)cc3)C=C2C(=O)C(C)(OC(=O)c2ccco2)C1=O` (stereo not given), the Potency was “inactive”.
With `CC(=O)C1=C(C)N(Cc2ccccc2)C(=O)NC1c1cccc(F)c1` (stereo not given) the Potency was “inactive”.
In the case of `C=C(C#CCCO)CCN1C=C(C(=O)OCC)C(c2ccccc2)NC1=O` (stereo not given), the Potency is reported as “inactive”.
With `Cc1cc2c(c(=O)n1Cc1ccccc1)[C@H]1O[C@](CCCCN3C(=O)c4ccccc4C3=O)(Cc3c1ccc1ccccc31)O2` the Potency was 1.69 µM (active).
For `COc1ccc2c(c1)O[C@@H](c1ccc3c(c1)OCO3)[C@H](OC(=O)Nc1ccc(OC(F)F)cc1)C2=O`, the Potency was “inactive”.
In the case of `C#CCNC(=O)[C@H]1C=C(OC)C(=O)C[C@H]2c3ccccc3C[C@]12C`, the Potency is reported as “inactive”.
For `CCc1cc2c(nc1CC)CCN(CCC(C)=NO[C@@H](C)c1cn([C@H](CO)Cc3ccccc3)nn1)C2`, the Potency was “inactive”.
For `C#CCCCON=C1C[C@@H](O)[C@H](O)[C@H]2[C@@H]3C(=O)N(c4ccc(F)cc4F)C(=O)[C@@H]3CC[C@H]12`, the Potency was “inactive”.
For `CCCNC(=O)OC[C@H]1O[C@H](CCON=C(C)CCC(=O)OC[C@H]2O[C@H](C#Cc3ccccc3)C=C[C@H]2Oc2ccc(C)cc2)C=C[C@H]1Oc1ccc(OC)cc1`, the Potency was “inactive”.
In the case of `COC(=O)C1=C[C@@H]([C@@H](C)[C@H](OC)c2ccccc2Br)[C@@H]2OCC[C@H]12`, the Potency is reported as “inactive”.
In the case of `C[C@@H]1CC[C@H]2C(=O)N3[C@@H](CC[C@@H](C)[C@@H]3c3ccc(-c4ccco4)cc3)C(=O)N2[C@@H]1c1ccc(-c2ccco2)cc1`, the Potency is reported as “inactive”.
With `CCN1C(=S)NC(c2ccccc2)C(C(=O)OC)=C1C` (stereo not given) the Potency was “inactive”.
With `CC1(OC(=O)C2CCCC2)C(=O)C=C2C=C(c3ccsc3)N(C(CO)CO)C=C2C1=O` (stereo not given) the Potency was “inactive”.
With `COC(=O)C1=C(C)N(CC2CC2)C(=O)NC1CCc1ccccc1` (stereo not given) the Potency was “inactive”.
In the case of `C=CCOC(=O)C1(C(NC(=O)OC)c2ccccc2)C(=O)Cc2ccccc21` (stereo not given), the Potency is reported as “inactive”.
In the case of `C#CCN1C(=O)[C@]2(OCCC=C[C@@H]2C)c2cc(OC)ccc21`, the Potency is reported as “inactive”.
For `O=C1N(Cc2ccc(Br)cc2)c2cccc(Br)c2[C@@]12O[C@H](COc1ccccc1)CC1=CCCC12` (stereo not given in full), the Potency was “inactive”.
In the case of `C[C@H]1[C@@H](C(=O)N2CCCC2)CC(=NOCc2ccccc2)C(=NOCc2ccccc2)C[C@H]1c1ccccc1`, the Potency is reported as “inactive”.
In the case of `COC(=O)CCCC1=CC2=C(c3ccccc3)C(=O)C(C)(OC(=O)C3CCCC3)C(=O)C2=CN1c1ccc(OC)cc1` (stereo not given), the Potency is reported as “inactive”.
For `COC1=CC2C(=O)C([C@@H]3c4ccccc4C[C@]23C)C1(O)c1cccc(OC)c1` (stereo not given in full), the Potency was “inactive”.
In the case of `Cc1cc2c(nc1C)CCCN2CC(O)CN1CCN(C)CC1` (stereo not given), the Potency is reported as “inactive”.
In the case of `COC[C@@H](OC(C)=O)[C@H]1OCc2ccccc2[C@H]1C=Cc1ccccc1`, the Potency is reported as “inactive”.
With `COc1cccc([C@H]2Oc3ccc(OC)cc3C(=NO[C@H](C)c3cn([C@H](CO)Cc4ccccc4)nn3)[C@H]2O)c1` the Potency was “inactive”.
In the case of `COC(=O)C1=C(C)N(CC2CC2)C(=O)NC1c1ccccc1` (stereo not given), the Potency is reported as “inactive”.
In the case of `CCOC(=O)C1=CN(CCNC(=O)OC(C)(C)C)C(=O)NC1c1ccccc1` (stereo not given), the Potency is reported as “inactive”.
With `COC(=O)C[C@H]1c2ccccc2C2=C(C[C@@H](C)[C@H]3C(=O)N(c4ccccc4)C(=O)[C@@H]23)N1C(=O)OC` the Potency was “inactive”.
For `COC(=O)CC1c2ccccc2C(Cc2ccc3c(c2)OCO3)=C(C)N1C(=O)OC` (stereo not given), the Potency was “inactive”.
With `COC(=O)C1=C(C)N(CC#C[Si](C)(C)C)C(=O)N(C(C)=O)C1c1ccccc1` (stereo not given) the Potency was “inactive”.
In the case of `COc1ccc(C(=O)CC(=O)c2c(O)cc(OC)cc2OC)cc1`, the Potency is reported as “inactive”.
For `CC(=O)C1=C(C)N(Cc2ccccc2)C(=O)NC1c1ccc(Br)cc1` (stereo not given), the Potency was “inactive”.
For `COc1ccc2c(c1)C(=O)[C@H](OC(=O)N[C@H]1CCCc3ccccc31)[C@@H](c1ccc(OC)c(Br)c1)O2`, the Potency was “inactive”.
In the case of `COC(=O)C=C[C@H]1c2ccccc2[C@@H](OC)[C@@H]1C`, the Potency is reported as “inactive”.
With `CC(C)[C@@H](OCc1ccccc1)[C@H](C)C=NO[C@H](C)c1cn([C@H](CO)Cc2ccccc2)nn1` the Potency was “inactive”.
